# Measured values taken from PubChem BioAssay AID1159580 (chemical genetic matrix, 2015).
# “And” between values parts separate entries of the source, which are not always exact repeats. Identical values can stand only once. Among all 5,500 compounds or so, about 2,000 (36%) were called active. Roughly 18% stayed inconclusive and do not appear here. Some of the results follow. Values without a mark were called inactive. No stated cut-off is given here; in the data, active means normalized growth mostly below about 0.91 (no sharp cut-off); inconclusive means no clear call, values can overlap the other calls; inactive means mostly above about 0.92.
# Assay: chemical genetic growth profiling, strain panel (AID 1159580);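 further: tested at 20 µM; growth read once vehicle control cultures reached saturation at 30 °C; 1 = growth at the plate median or of vehicle wells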
# Conditions: S. cerevisiae deletion strains, growth OD
compound,measurement,setting,value
CC[C@H](C)C(=O)O[C@H]1C[C@@H](C)C=C2C=C[C@H](C)[C@H](CC[C@@H]3C[C@@H](O)CC(=O)O3)[C@H]21,normalized growth,"locus YAL013W, strain DEP1, stronger effect = lower value",0.982
same,normalized growth,"locus YAL021C, strain ccr4, stronger effect = lower value",0.82 (active)
same,normalized growth,"locus YAL026C, strain drs2, stronger effect = lower value",0.994
same,normalized growth,"locus YAL030W, strain snc1, stronger effect = lower value",1.01
same,normalized growth,"locus YBL061C, strain skt5, stronger effect = lower value",1
same,normalized growth,"locus YBR009C, strain hhf1, stronger effect = lower value",1.02
same,normalized growth,"locus YBR021W, strain FUR4, stronger effect = lower value",1.04
same,normalized growth,"locus YBR023C, strain chs3, stronger effect = lower value",1.01
same,normalized growth,"locus YBR171W, strain sec66, stronger effect = lower value",1
same,normalized growth,"locus YBR229C, strain ROT2, stronger effect = lower value",0.944
same,normalized growth,"locus YBR231C, strain swc5, stronger effect = lower value",0.915
same,normalized growth,"locus YBR279W, strain paf1, stronger effect = lower value",1.01
same,normalized growth,"locus YCL011C, strain gbp2, stronger effect = lower value",1.01
same,normalized growth,"locus YCL016C, strain dcc1, stronger effect = lower value",0.999
same,normalized growth,"locus YCL029C, strain bik1, stronger effect = lower value",0.991
same,normalized growth,"locus YCL061C, strain MRC1, stronger effect = lower value",0.997
same,normalized growth,"locus YCL069W, strain vba3, stronger effect = lower value",1.01
same,normalized growth,"locus YCR088W, strain abp1, stronger effect = lower value",0.998
same,normalized growth,"locus YDL005C, strain med2, stronger effect = lower value",0.982
same,normalized growth,"locus YDL035C, strain GPR1, stronger effect = lower value",0.961
same,normalized growth,"locus YDL040C, strain nat1, stronger effect = lower value",1.01
same,normalized growth,"locus YDL074C, strain BRE1, stronger effect = lower value",1
same,normalized growth,"locus YDL101C, strain DUN1, stronger effect = lower value",0.977
same,normalized growth,"locus YDL134C, strain PPH21, stronger effect = lower value",0.971
same,normalized growth,"locus YDL185W, strain tfp1, stronger effect = lower value",0.977
same,normalized growth,"locus YDL192W, strain arf1, stronger effect = lower value",0.983
same,normalized growth,"locus YDR001C, strain nth1, stronger effect = lower value",1
same,normalized growth,"locus YDR069C, strain doa4, stronger effect = lower value",1.01
same,normalized growth,"locus YDR101C, strain arx1, stronger effect = lower value",1.02
same,normalized growth,"locus YDR137W, strain rgp1, stronger effect = lower value",1.28 [resistant] (active)
same,normalized growth,"locus YDR150W, strain NUM1, stronger effect = lower value",0.967
same,normalized growth,"locus YDR159W, strain sac3, stronger effect = lower value",1.02
same,normalized growth,"locus YDR162C, strain NBP2, stronger effect = lower value",0.951
same,normalized growth,"locus YDR195W, strain ref2",1.06
same,normalized growth,"locus YDR297W, strain sur2, stronger effect = lower value",0.997
same,normalized growth,"locus YDR318W, strain mcm21, stronger effect = lower value",0.996
same,normalized growth,"locus YDR334W, strain swr1, stronger effect = lower value",0.954
same,normalized growth,"locus YDR335W, strain msn5, stronger effect = lower value",1
same,normalized growth,"locus YDR388W, stronger effect = lower value",0.996
same,normalized growth,"locus YDR392W, strain spt3, stronger effect = lower value",0.983
same,normalized growth,"locus YDR502C, strain sam2, stronger effect = lower value",0.969
same,normalized growth,"locus YEL003W, strain gim4, stronger effect = lower value",1
same,normalized growth,"locus YEL037C, strain rad23, stronger effect = lower value",1
same,normalized growth,"locus YEL061C, strain CIN8 (second series), stronger effect = lower value",1
same,normalized growth,"locus YEL061C, strain CIN8, stronger effect = lower value",0.979
same,normalized growth,"locus YER015W, strain faa2, stronger effect = lower value",1.01
same,normalized growth,"locus YER016W, strain bim1, stronger effect = lower value",1
same,normalized growth,"locus YER110C, stronger effect = lower value",0.974
same,normalized growth,"locus YER111C, strain swi4, stronger effect = lower value",1.01
same,normalized growth,"locus YER155C, strain BEM2 (second series), stronger effect = lower value",1.01
same,normalized growth,"locus YER155C, strain BEM2, stronger effect = lower value",0.986
same,normalized growth,"locus YER167W, strain BCK2, stronger effect = lower value",0.942
same,normalized growth,"locus YFR010W, strain ubp6, stronger effect = lower value",1.02
same,normalized growth,"locus YGL078C, strain dbp3, stronger effect = lower value",0.984
same,normalized growth,"locus YGL086W, strain mad1, stronger effect = lower value",0.968
same,normalized growth,"locus YGL167C, strain pmr1, stronger effect = lower value",0.998
same,normalized growth,"locus YGL173C, strain kem1, stronger effect = lower value",1.01
same,normalized growth,"locus YGL227W, strain vid30, stronger effect = lower value",0.996
same,normalized growth,"locus YGL240W, strain doc1, stronger effect = lower value",1.04
same,normalized growth,"locus YGL248W, strain PDE1, stronger effect = lower value",0.974
same,normalized growth,"locus YGL253W, strain hxk2, stronger effect = lower value",0.996
same,normalized growth,"locus YGR078C, strain PAC10, stronger effect = lower value",0.996
same,normalized growth,"locus YGR135W, strain pre9, stronger effect = lower value",0.942
same,normalized growth,"locus YGR229C, strain SMI1, stronger effect = lower value",0.95
same,normalized growth,"locus YGR252W, strain gcn5, stronger effect = lower value",0.878
same,normalized growth,"locus YHR013C, strain ard1, stronger effect = lower value",1.04
same,normalized growth,"locus YHR027C, strain rpn1, stronger effect = lower value",1.01
same,normalized growth,"locus YHR030C, strain SLT2, stronger effect = lower value",0.985 and 0.963
same,normalized growth,"locus YHR079C, strain IRE1 (second series), stronger effect = lower value",0.995
same,normalized growth,"locus YHR079C, strain IRE1, stronger effect = lower value",0.992
same,normalized growth,"locus YHR094C, strain hxt1, stronger effect = lower value",0.989
same,normalized growth,"locus YHR129C, strain ARP1, stronger effect = lower value",0.996
same,normalized growth,"locus YHR142W, strain chs7, stronger effect = lower value",1
same,normalized growth,"locus YHR200W, strain rpn10, stronger effect = lower value",0.994
same,normalized growth,"locus YIL066C, strain RNR3, stronger effect = lower value",0.965
same,normalized growth,"locus YIL073C, strain SPO22, stronger effect = lower value",0.823
same,normalized growth,"locus YIL125W, strain kgd1, stronger effect = lower value",0.974
same,normalized growth,"locus YIR030C, strain dcg1, stronger effect = lower value",0.976
same,normalized growth,"locus YJL092W, strain hpr5, stronger effect = lower value",1
same,normalized growth,"locus YJL095W, strain BCK1 (second series), stronger effect = lower value",1.01
same,normalized growth,"locus YJL095W, strain BCK1, stronger effect = lower value",0.988 and 0.96
same,normalized growth,"locus YJL115W, strain asf1, stronger effect = lower value",1.01
same,normalized growth,"locus YJL129C, strain trk1, stronger effect = lower value",0.997
same,normalized growth,"locus YJL134W, strain LCB3, stronger effect = lower value",0.979
same,normalized growth,"locus YJL154C, strain vps35, stronger effect = lower value",1.01
same,normalized growth,"locus YJL164C, strain tpk1, stronger effect = lower value",1
same,normalized growth,"locus YJL166W, strain qcr8, stronger effect = lower value",1.01
same,normalized growth,"locus YJL168C, strain set2, stronger effect = lower value",0.996
same,normalized growth,"locus YJL187C, strain SWE1 (second series), stronger effect = lower value",0.989
same,normalized growth,"locus YJL187C, strain SWE1, stronger effect = lower value",1
same,normalized growth,"locus YJR043C, strain POL32, stronger effect = lower value",1.04
same,normalized growth,"locus YJR066W, strain TOR1, stronger effect = lower value",0.915
